Reference: ChEMBL document CHEMBL3433997, “St. Jude Leishmania screening dataset” (2016)

Columns and labels:
Assay type in all cases: functional
[1] = target: Solute carrier family 2, facilitated glucose transporter member 1 (Homo sapiens) (UniProt P11166); assay: ST_JUDE_LEISH: Cytotoxicity at 2uM final concentration against transgenic Leishmania Mexicana promastigotes LmGLUT1 that are glucose transport deficient and complemented with the human glucose transporter GLUT1. Activity is measured by DNA content using SYBR green in vitro
Chain of Solute carrier family 2, facilitated glucose transporter member 1 (Homo sapiens) (P11166 whole entry): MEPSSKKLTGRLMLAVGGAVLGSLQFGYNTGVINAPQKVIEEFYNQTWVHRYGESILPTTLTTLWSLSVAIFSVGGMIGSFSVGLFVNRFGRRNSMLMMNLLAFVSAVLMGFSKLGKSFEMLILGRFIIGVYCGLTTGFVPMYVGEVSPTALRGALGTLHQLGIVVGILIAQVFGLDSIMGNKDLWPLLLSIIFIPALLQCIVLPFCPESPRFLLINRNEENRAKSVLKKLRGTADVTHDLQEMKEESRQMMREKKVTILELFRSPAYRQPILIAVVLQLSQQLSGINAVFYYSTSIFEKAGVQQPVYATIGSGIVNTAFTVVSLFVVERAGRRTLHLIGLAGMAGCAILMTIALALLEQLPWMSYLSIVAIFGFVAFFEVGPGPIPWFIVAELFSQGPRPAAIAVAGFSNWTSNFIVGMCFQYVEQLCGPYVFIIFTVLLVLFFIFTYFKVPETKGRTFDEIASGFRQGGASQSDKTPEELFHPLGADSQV

[2] = target: Hexose transporter 1 (Plasmodium falciparum) (UniProt O97467); assay: ST_JUDE_LEISH: Cytotoxicity at 2uM final concentration against transgenic Leishmania Mexicana promastigotes LmPfHT that are glucose transport deficient and complemented with the Plasmodium falciparum hexose transporter. Activity is measured by DNA content using SYBR green in vitro
[3] = target: Glucose transporter (Leishmania mexicana) (UniProt O61059); assay: ST_JUDE_LEISH: Cytotoxicity at 2uM final concentration against transgenic Leishmania Mexicana promastigotes LmGT2 that are glucose transport deficient and complemented with the L. Mexicana glucose transporter 2. Activity is measured by DNA content using SYBR green in vitro

Row | SMILES | inhibition [1] | inhibition [2] | inhibition [3]
1 | Cc1cc(N[C@@H](CC(C)C)C(=O)NCCOc2ccccc2)nc(NCCOc2ccccc2)n1 | 3.79% | 1.16% | 17.1%
2 | Cc1ccccc1C1CCN(C2CCC(NC(=O)/C=C/c3ccc(OC(F)(F)F)cc3)CC2)CC1 (centres undefined) | -0.78% | -1.35% | 0.34%
3 | COc1ccc(C=NNc2nc3ccccc3[nH]2)cc1O | -3.31% | -1.02% | 1.86%
4 | CC12CCC(C(=O)N(CC(O)Cn3c4ccc(Cl)cc4c4cc(Cl)ccc43)C1=O)C2(C)C (centres undefined) | 2.14% | 0.85% | 0.38%
5 | COc1cc2nc(C)nc(Nc3cccc(Br)c3)c2cc1OC | -0.77% | -0.52% | -0.03%
6 | COc1ccc(S(=O)(=O)N2CCCC(C)C2)cc1N1CCN(C(=O)c2ccc([N+](=O)[O-])o2)CC1 (centres undefined) | 1.83% | 0.28% | 0.09%
7 | CCCOc1ccc(-c2nonc2NC(=O)c2ccccc2OC)cc1OCCC | 12% | 14.6% | 10.7%
8 | Cc1onc(-c2c(Cl)cccc2Cl)c1C(=O)NC1=NC(C)(C)ON1c1ccccc1 | 5.88% | 5.44% | 4.86%
9 | c1ccc(Oc2ccc(Nc3nncc4ccccc34)cc2)cc1 | 1.62% | 0.25% | -4.56%
10 | CCCCCCNc1cc(C)nc2ccc(OC)cc12 | 11.1% | 11.4% | 4.54%
11 | CCCOc1c(CCNCCCCNCCc2ccc3ccccc3c2OCCC)ccc2ccccc12 | 60.8% | 13.6% | 40.1%
12 | COCc1ccc(CN2CCC(C(=O)Nc3ccc(-c4nc5ccccc5[nH]4)cc3)CC2)o1 | 7.66% | 5.18% | 5.81%
13 | Cc1ccc(Nc2nc(NN=Cc3ccc(-c4ccc([N+](=O)[O-])cc4)o3)nc(N3CCOCC3)n2)cc1Cl | -1.18% | -1.96% | -0.54%
14 | O=C(Nc1ccsc1)Nc1cccc(-c2cccc(-c3nc4cc(F)ccc4[nH]3)c2)c1 | 2.33% | 2.8% | -5.19%
15 | CN(C)Cc1ccc(-c2ccc(NC(=O)c3ccc4c(=O)n(Cc5ccccc5)cnc4c3)cc2)cc1 | 95.2% | 94% | 63.3%
16 | O=C(Nc1cccc(C(F)(F)F)c1)c1cccc(S(=O)(=O)NC2CCCN(CC3CCCCC3)C2)c1 (centres undefined) | 0.39% | 0.03% | 0.55%
17 | O=C(NCc1ccc(F)cc1)Nc1cccc(-c2ccc(-c3nc4ccccc4[nH]3)cc2)c1 | 1.76% | 0.3% | -0.44%
18 | Cc1cccc2nc(-c3ccc(-c4ccc(CNCC5CCCO5)cc4)s3)[nH]c12 (centres undefined) | 1.99% | 2.71% | 1.98%
19 | COc1ccc(NC(=O)Nc2ccc(-c3ccc(-c4nc5cccc(C)c5[nH]4)s3)cc2)cc1 | 4.04% | 4.64% | 3.71%
20 | O=C(Nc1ccc(Cl)cc1)Nc1cccc(-c2cccc(-c3nc4cc(F)ccc4[nH]3)c2)c1 | 7% | 6.99% | 6.45%
21 | FC(F)(F)COc1c(CCNCCCCNCCc2ccc3ccccc3c2OCC(F)(F)F)ccc2ccccc12 | 105% | 103% | 108%
22 | O=C(/C=C/c1ccc(Cl)c(Cl)c1)NCCCCCCN1CCCN(C(=O)Nc2ccc(F)c(Cl)c2)CC1 | 3.61% | 2.44% | 2.6%
23 | Cc1ccc(C)c(CN2CCC(CNC(=O)c3cc4ccc5cccnc5c4[nH]3)CC2)c1 | 0.51% | -0.66% | -0.23%
